Results reported in PubChem BioAssay AID1159580 (chemical genetic matrix, 2015).
Out of some 5,500 compounds screened, about 2,000 (36%) were called active. Inconclusive results (about 18%) are left out. Rule as the data show it: active = normalized growth mostly below about 0.91 (no sharp cut-off); inconclusive = no clear call, values can overlap the other calls; inactive = mostly above about 0.92. The list shows a part of the results.

Assay: chemical genetic growth profiling, strain panel (AID 1159580);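 also: tested at 20 µM; growth read once vehicle control cultures reached saturation at 30 °C; 1 = growth at the plate median or of vehicle wells; lower values mean less growth of the strain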
Conditions: growth OD

Measured: normalized growth

C[C@@H]1O[C@@H](O[C@H]2CC[C@]3(C=O)C4CC[C@]5(C)[C@@H](C6=CC(=O)OC6)CC[C@]5(O)C4CC[C@]3(O)C2)[C@H](O)[C@H](O)[C@H]1O (stereo not given in full)
inactive: S. cerevisiae deletion strains, locus YJR066W, strain TOR1, active compounds read low 0.953 | S. cerevisiae deletion strains, locus YJR075W, strain HOC1, active compounds read low 0.989 | S. cerevisiae deletion strains, locus YKL009W, strain mrt4, active compounds read low 1.05 | S. cerevisiae deletion strains, locus YKL068W, active compounds read low 0.991 | S. cerevisiae deletion strains, locus YKL085W, strain MDH1 (second series), active compounds read low 0.999 | S. cerevisiae deletion strains, locus YKL085W, strain MDH1, active compounds read low 0.999 | S. cerevisiae deletion strains, locus YKL160W, strain elf1, active compounds read low 1.01 | S. cerevisiae deletion strains, locus YKL190W, strain CNB1, active compounds read low 0.988 | S. cerevisiae deletion strains, locus YKR001C, strain vps1, active compounds read low 0.995 | S. cerevisiae deletion strains, locus YKR026C, strain gcn3, active compounds read low 0.997 | S. cerevisiae deletion strains, locus YKR091W, strain srl3, active compounds read low 0.997 | S. cerevisiae deletion strains, locus YLL001W, strain dnm1, active compounds read low 1.01 | S. cerevisiae deletion strains, locus YLL026W, active compounds read low 0.995 | S. cerevisiae deletion strains, locus YLL041C, strain sdh2, active compounds read low 1 | S. cerevisiae deletion strains, locus YLR027C, strain aat2, active compounds read low 0.999 | S. cerevisiae deletion strains, locus YLR039C, strain RIC1, active compounds read low 0.977 | S. cerevisiae deletion strains, locus YLR058C, strain SHM2, active compounds read low 0.981 | S. cerevisiae deletion strains, locus YLR102C, strain apc9, active compounds read low 0.997 | S. cerevisiae deletion strains, locus YLR113W, strain HOG1, active compounds read low 0.952 | S. cerevisiae deletion strains, locus YLR221C, strain rsa3, active compounds read low 1.01 | S. cerevisiae deletion strains, locus YLR258W, strain gsy2, active compounds read low 0.991 | S. cerevisiae deletion strains, locus YLR262C, strain YPT6 (second series), active compounds read low 1.01 | S. cerevisiae deletion strains, locus YLR262C, strain YPT6, active compounds read low 0.914 | S. cerevisiae deletion strains, locus YLR268W, strain sec22, active compounds read low 1.01 | S. cerevisiae deletion strains, locus YLR320W, strain mms22, active compounds read low 0.989 | S. cerevisiae deletion strains, locus YLR330W, strain CHS5, active compounds read low 1 | S. cerevisiae deletion strains, locus YLR342W, strain FKS1 (second series), active compounds read low 1.06 | S. cerevisiae deletion strains, locus YLR342W, strain FKS1, active compounds read low 0.999 | S. cerevisiae deletion strains, locus YLR357W, strain rsc2, active compounds read low 0.959 | S. cerevisiae deletion strains, locus YLR370C, strain arc18, active compounds read low 1.01 | S. cerevisiae deletion strains, locus YLR371W, strain rom2, active compounds read low 0.978 | S. cerevisiae deletion strains, locus YLR384C, strain iki3, active compounds read low 0.987 | S. cerevisiae deletion strains, locus YLR418C, strain cdc73, active compounds read low 0.964 | S. cerevisiae deletion strains, locus YML016C, strain PPZ1, active compounds read low 0.995 | S. cerevisiae deletion strains, locus YML032C, strain rad52, active compounds read low 0.991 | S. cerevisiae deletion strains, locus YML120C, strain ndi1, active compounds read low 0.994 | S. cerevisiae deletion strains, locus YML124C, strain tub3, active compounds read low 0.983 | S. cerevisiae deletion strains, locus YMR058W, strain fet3, active compounds read low 1 | S. cerevisiae deletion strains, locus YMR078C, strain ctf18, active compounds read low 0.976 | S. cerevisiae deletion strains, locus YMR125W, strain sto1, active compounds read low 0.969 | S. cerevisiae deletion strains, locus YMR129W, active compounds read low 0.998 | S. cerevisiae deletion strains, locus YMR205C, strain PFK2, active compounds read low 0.954 | S. cerevisiae deletion strains, locus YMR223W, strain ubp8, active compounds read low 0.962 | S. cerevisiae deletion strains, locus YMR231W, strain pep5, active compounds read low 0.998 | S. cerevisiae deletion strains, locus YMR307W, strain GAS1, active compounds read low 0.977 | S. cerevisiae deletion strains, locus YNL067W, strain RPL9B, active compounds read low 0.975 | S. cerevisiae deletion strains, locus YNL071W, strain lat1, active compounds read low 1 | S. cerevisiae deletion strains, locus YNL183C, strain NPR1, active compounds read low 0.965 | S. cerevisiae deletion strains, locus YNL209W, strain ssb2, active compounds read low 1 | S. cerevisiae deletion strains, locus YNL233W, strain BNI4, active compounds read low 0.999 | S. cerevisiae deletion strains, locus YNL248C, strain rpa49, active compounds read low 1.01 | S. cerevisiae deletion strains, locus YNL250W, strain rad50, active compounds read low 0.993 | S. cerevisiae deletion strains, locus YNL271C, strain bni1, active compounds read low 0.985 | S. cerevisiae deletion strains, locus YNL298W, strain CLA4, active compounds read low 1 | S. cerevisiae deletion strains, locus YNL307C, strain MCK1, active compounds read low 0.992 | S. cerevisiae deletion strains, locus YNL322C, strain KRE1 (second series), active compounds read low 1.01 | S. cerevisiae deletion strains, locus YNL322C, strain KRE1, active compounds read low 0.994 | S. cerevisiae deletion strains, locus YNR049C, strain mso1, active compounds read low 1.01 | S. cerevisiae deletion strains, locus YNR052C, strain pop2, active compounds read low 0.998 | S. cerevisiae deletion strains, locus YOL006C, strain TOP1, active compounds read low 1.12 | S. cerevisiae deletion strains, locus YOL012C, strain htz1 0.98 | S. cerevisiae deletion strains, locus YOL147C, strain pex11, active compounds read low 0.998 | S. cerevisiae deletion strains, locus YOR001W, strain rrp6, active compounds read low 1 | S. cerevisiae deletion strains, locus YOR061W, strain CKA2, active compounds read low 0.973 | S. cerevisiae deletion strains, locus YOR069W, strain VPS5, active compounds read low 1 | S. cerevisiae deletion strains, locus YOR070C, strain gyp1, active compounds read low 0.999 | S. cerevisiae deletion strains, locus YOR080W, strain dia2, active compounds read low 0.988 | S. cerevisiae deletion strains, locus YOR083W, strain WHI5, active compounds read low 1.01 | S. cerevisiae deletion strains, locus YOR106W, strain vam3, active compounds read low 0.998 | S. cerevisiae deletion strains, locus YOR136W, strain idh2, active compounds read low 1 | S. cerevisiae deletion strains, locus YOR144C, strain elg1, active compounds read low 0.993 | S. cerevisiae deletion strains, locus YOR184W, strain ser1, active compounds read low 0.975 | S. cerevisiae deletion strains, locus YOR231W, strain MKK1, active compounds read low 0.996 | S. cerevisiae deletion strains, locus YOR265W, strain rbl2, active compounds read low 0.999 | S. cerevisiae deletion strains, locus YOR270C, strain vph1, active compounds read low 1.02 | S. cerevisiae deletion strains, locus YOR290C, strain snf2, active compounds read low 0.994 | S. cerevisiae deletion strains, locus YOR316C, strain cot1, active compounds read low 0.991 | S. cerevisiae deletion strains, locus YPL051W, strain arl3, active compounds read low 1.01 | S. cerevisiae deletion strains, locus YPL055C, strain LGE1, active compounds read low 1 | S. cerevisiae deletion strains, locus YPL078C, strain atp4, active compounds read low 1.02 | S. cerevisiae deletion strains, locus YPL106C, strain sse1, active compounds read low 0.977 | S. cerevisiae deletion strains, locus YPL240C, strain hsp82, active compounds read low 1.01 | S. cerevisiae deletion strains, locus YPL241C, strain CIN2, active compounds read low 0.995 | S. cerevisiae deletion strains, locus YPL256C, strain CLN2, active compounds read low 0.987 | S. cerevisiae deletion strains, locus YPR119W, strain clb2, active compounds read low 1 | S. cerevisiae deletion strains, locus YPR141C, strain kar3, active compounds read low 0.98 | S. cerevisiae deletion strains, locus YPR163C, strain tif3, active compounds read low 0.983 | S. cerevisiae deletion strains, locus YPR167C, strain met16, active compounds read low 1 | S. cerevisiae deletion strains, strain wtn01, active compounds read low 1.03 | S. cerevisiae strains, strain wild type, active compounds read low 0.989
